# Source: PubChem BioAssay AID435030 (The Scripps Research Institute Molecular Screening Center, 2010)
# The whole screen tested about 330,000 compounds, of which about 940 (0.28%) were called active. What follows is part of a selection rich in actives, with near analogues and random picks from the rest. Unmarked numbers belong to inactive results. No stated cut-off is given here; in the data, active means inhibition above about 12%; inactive means the rest.
# Assay: reduced growth of AddAB-expressing E. coli cells – absorbance, AddAB inhibitor project, primary screen (AID 435030);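 further: 0% = vehicle wells of infected cells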
# Settings: E. coli expressing H. pylori AddAB, at 11.9 µM, active compounds read high
row,Structure (SMILES),inhibition
1,O=C(C1=C(O)C(=O)N(CCOCCO)C1c1ccccn1)c1cccs1 (configuration not stated),-0.51%
2,CC(Sc1nnc(Cc2ccc([N+](=O)[O-])cc2)o1)C(N)=O (configuration not stated),2.62%
3,O=C(Cn1cc(C(=O)c2cccs2)c2ccccc21)NCc1cccs1,-0.41%
4,Cc1cc(=O)n2nc(N3CCCC(C(=O)NCCC4=CCCCC4)C3)sc2n1 (configuration not stated),0.49%
5,Cc1csc(NC(=O)C2CCCN2C(=O)OCC(C)C)n1 (configuration not stated),0.97%
6,O=C(NCC1CCCO1)/C(=C/c1ccc(Cl)cc1)NC(=O)c1ccccc1 (configuration not stated),3.87%
7,COc1cccc(C(=O)N2CCC(n3nccc3NC(=O)C3CCOC3)CC2)c1 (configuration not stated),0.08%
8,CC(=O)N(O)CCCCCNC(=O)CCC(=O)N(O)CCCCCNC(=O)CCC(=O)N(O)CCCCCNC(=O)CCC(=O)O,22% (active)
9,Cc1c(C=O)c2ccccc2n1CC(=O)O,-5.83%
10,CCOc1ccc(OCC)c(NC(=O)C(NS(=O)(=O)c2ccc3c(c2)oc(=O)n3C)C(C)C)c1 (configuration not stated),0.33%
11,CS(=O)(=O)c1ccc(Cl)c(NC(=O)COC(=O)c2ncc(Cl)c(Cl)c2Cl)c1,1.36%
12,O=C(NNC(=O)C1C2CCC(C2)C1C(=O)O)c1ccc(Cl)cc1 (configuration not stated),-0.52%
13,Oc1ccc(Br)cc1/C=N/Nc1ccccn1,4.69%
14,CCOc1ccc(C(C)=O)cc1COC(=O)CN1C(=O)NC2(CCCC2)C1=O,0.34%
15,O=[N+]([O-])c1ccc(N=Cc2c(O)ccc3ccccc23)cc1,39.5% (active)
16,Cc1ccc(C23CC4CC(CC(C(=O)NCC(=O)O)(C4)C2)C3)cc1,1.92%
17,CC1C(=O)N2CCCc3cc(S(=O)(=O)NCc4ccc(F)cc4)cc1c32 (configuration not stated),-1.44%
18,COc1ccc(C(=O)c2oc3ccc(Br)cc3c2NC(C)=O)cc1,100% (active)
19,Cc1ccccc1OCC(=O)NNC(=O)c1cc(S(=O)(=O)N(C)C)ccc1N1CCCC1,-1.04%

row,Structure (SMILES),inhibition
1,O=C(NC(=O)N1CCSCC1)c1c(Cl)cccc1Cl,1.83%
2,Cc1ccc(-c2nnc(CN3CCN(C)CC3)o2)cc1,-0.67%
3,Cc1ccc(Cn2c(=N)c(S(=O)(=O)c3ccc(C)cc3)cc3c(=O)n4ccccc4nc32)cc1,1.33%
4,O=C(O)c1cccc(NC(=S)N/N=C/c2c[nH]c3ccccc23)c1,3.31%
5,CCCc1nnc(SCC(=O)Nc2ccc(C(=O)OCC)cc2)o1,2.66%
6,O=C(COC(=O)Cn1[nH]c(=O)c2ccccc2c1=O)Nc1c(Cl)cccc1C(F)(F)F,-0.85%
7,Cc1ccc(Sc2ccncc2S(N)(=O)=O)cc1,4.14%
8,Cc1onc(NC(=O)c2ccc([N+](=O)[O-])o2)c1Br,9.34%
9,Cc1cc(C)n(-c2nnc(N3CCN(c4ccccc4)CC3)nn2)n1,1.11%
10,O=C(OCC(=O)c1cccs1)C1=COCCO1,3.94%
11,CCn1cc(S(=O)(=O)c2cccc(C)c2)c(=O)c2cc(F)c(N3CCN(C)CC3)cc21,-1.64%
12,O=C(CSc1ccc(-c2ccco2)nn1)Nc1cccc(F)c1,1.52%
13,CCOc1ccc(C(C)=O)cc1COC(=O)CNC(=O)c1cccs1,3.06%
14,O=C(OCC(=O)N1CCN(C(=O)c2ccco2)CC1)c1c(Cl)cccc1Cl,1.58%
15,CCOc1ccccc1NC(=O)COc1ccc(S(=O)(=O)N2CCCC2)cc1,2.68%
16,Cc1ccc(SCc2c(C(=O)N/N=C/c3cccnc3)nnn2-c2nonc2N)cc1,3.86%
17,O=C(NCC#CCSc1nnc(-c2cccc3ccccc23)o1)c1cccs1,12.4% (active)
18,O=C(NCCCN1CCCCCC1)C1CC(=O)N(C2CCCC2)C1 (configuration not stated),-0.68%
19,Cn1ccc(=Nc2ccc(NC(=O)c3ccc(N=c4ccn(C)c5ccc([N+](=O)[O-])cc45)cc3)cc2)cc1,95.1% (active)

row,Structure (SMILES),inhibition
1,CCOc1cc(S(=O)(=O)NCc2ccc3c(c2)OCO3)ccc1F,1.89%
2,CCC1CO/C(=C(\C(=C(Cl)Cl)N2CCOCC2)[N+](=O)[O-])N1 (configuration not stated),0.26%
3,O=C(Nc1cccc(S(=O)(=O)N2CCOCC2)c1)C12CC3CC(CC(C3)C1)C2,0.82%
4,Cc1nnc(NC(=O)Cn2c(=O)sc3ccccc32)s1,3.04%
5,Cc1cc([N+](=O)[O-])nn1CC(=O)Nc1ccc(Cc2ccncc2)cc1,-1.17%
6,O=C1/C(=C/c2cccs2)SC(=S)N1C1CCS(=O)(=O)C1 (configuration not stated),-0.44%
7,COc1cccc(/C=N/Nc2ncc(C(F)(F)F)cc2Cl)c1O,12.5% (active)
8,O=C1c2ccccc2NC(c2ccc(-c3cccc(Cl)c3)o2)N1O (configuration not stated),21.1% (active)
9,Cc1occc(=O)c1OCc1c(Cl)cccc1Cl,-0.74%
10,COc1ccccc1NC(=S)N1CCN(c2ccc(F)cc2)CC1,-2.49%
11,O=C(Cc1ccccc1)NNC1CC(=O)N(c2ccc(Br)cc2)C1=O (configuration not stated),0.17%
12,Cc1ccc(NC(=O)CN(C)C(=O)COC(=O)C(C)(C)Oc2ccc(Cl)cc2)cc1,1.52%
13,COc1cc(C)c(C(C)C)cc1S(=O)(=O)n1ccnc1,2.64%
14,O=c1ccc2c(-c3ccccc3S(=O)(=O)O)c3ccc(O)c(O)c3oc-2c1O,22.5% (active)
15,Cc1cc(C)c(S(=O)(=O)N2CCCC2CNC(=O)c2ccc3c(c2)OCO3)c(C)c1 (configuration not stated),2.32%
16,Cc1cccc(NC(=O)c2ccc([N+](=O)[O-])o2)c1,38.2% (active)
17,CCCCNC(=O)C1(c2ccc(OC)cc2)CCOCC1,0.97%
18,C/[N+]([O-])=C\c1ccc([N+](=O)[O-])o1,79% (active)
19,CCN1CCC2(CCN(Cc3cn[nH]c3-c3ccc(OC)c(F)c3)C2)C1 (configuration not stated),0.65%
